Assay results published in PubChem BioAssay (NCI).
About 83,000 compounds went through this panel and 20% of them were active in at least one assay; those are over-represented in the sample as a whole.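 How to read the values: 0–100, growth inhibition (40 = 60% inhibited); 0, no net growth; -100 to 0, cell death (-40 = 40% of starting cells died; -100 = all dead).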 Unmarked numbers belong to inactive results. Rule for the calls: active = growth percent below 10; inactive = the rest.

tested on: MDA-MB-468 breast; test: NCI-60 one-dose screen, 48 h (100 = growth as untreated, 0 = no growth, -100 = all killed); settings: 10 µM unless noted

With `COc1cc(/C=C2\C=C(c3ccccc3)N(CCc3ccccc3)C2=O)cc(OC)c1OC` as the molecule, how does the growth read?
Its growth is 89.2%.

How did the growth turn out when `CCOC(=O)c1cc(C(=O)c2cc(OC)c(OC)c(OC)c2)n2ccc(-c3ccncc3)cc12` was run?
The growth was 99.1%.

How did the growth turn out when `O=C(Cc1ccc(F)c(Cl)c1)Nc1cc(C2(C(F)(F)F)CC2)nn1Cc1ccccc1` was run?
The growth was 23.9%.
